TWEAK-Fn14 inh: inhibitors of TWEAK-Fn14 signaling, primary screen, luciferase reporter cells, uHTS; AID 1159606, 2016; TWEAK-stimulated Fn14 reporter cells, luciferase luminescence, 8 h; inhibition, % at 10 µM; 360,000 tested, 2% active; in the data active means inhibition above about 50%
TROY signal inh: inhibitors of TROY-driven NF-kB signaling, primary screen, Q293 LMP1-TROYcd cells, NF-kB luciferase, uHTS | Q293 LMP1-TROYcd NF-kB luciferase reporter, 4 h | inhibition, % at 10 µM | 360,000 tested, 0.98% active;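 active means compounds whose plate-normalised and pattern-corrected inhibition of the luciferase reporter signal at the single screening dose is 50% or more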
HSP90 inh: HSP90 inhibitors, primary screen, cell lysate, luminescence | Heat shock protein HSP 90 (rabbit reticulocyte lysate; luciferase refolding) | Rabbit reticulocyte lysate, luciferase refolding luminescence, 3 h | inhibition, % at 5.6 µM | 290,000 tested, 0.91% active;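 active means inhibition above the screen-wide mean plus 3 SD, computed separately per campaign, cut at about 16% in these data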;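 further: 0% = DMSO wells and 100% = 60 µM geldanamycin wells; inhibitors lower the luminescence because luciferase stays unfolded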
C8 TRAIL sens: viability loss with TRAIL in NB7+C8 cells, primary screen, TRAIL sensitizer project, cell-based, ATPlite luminescence; inhibition (viability loss, TRAIL sensitization), % at 10 µM; 360,000 tested, 1% active; AID 624354, 2012;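 active means compounds causing at least 50% loss of cell viability in the single-dose screen, relative to plate controls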
PPC-1+TRAIL kill: compounds killing PPC-1 cancer cells with TRAIL present, primary screen, TRAIL potentiator project, ATPLite luminescence, uHTS | PPC-1 cells + TRAIL, ATPLite viability luminescence | cell killing (% activity), % at 4 µM or 5 µM | 220,000 tested, 0.41% active;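 active means cell killing above 50% in the first pass at 4 µM, then a duplicate retest at 5 µM averaging 50% or more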;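 further: plate controls were cells with TRAIL plus DMSO for no effect and medium-only wells lacking cells for full effect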
Platelet DG rel: inhibitors of platelet dense granule secretion, primary screen, cell-based, MLPCN, human platelets | AID 1663, 2009 | inhibition, %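 (compounds screened at 7.5 µM in platelet-rich plasma)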 | 300,000 tested, 0.22% active | human platelet-rich plasma, SFLLRN dense granule ATP release, luminescence;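 active means mean replicate score, as percent of positive control, at or above 50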
The depositor's hits bear a star; / = no result shown. Compounds with a hit are over-represented: about 3.5% of the library has one in this group of screens.

SMILES	TWEAK-Fn14 inh	TROY signal inh	HSP90 inh	C8 TRAIL sens	PPC-1+TRAIL kill	Platelet DG rel
CC1CC(=O)C2=C(C1)Nc1ccccc1SC2c1ccc(F)cc1 (stereo not given)	8.2	66.6*	1.3	3.5	22.4	-0.7
CCN(CC(=O)NCc1ccc(F)cc1)C(=O)c1cc2ccccc2o1	44.0	-0.4	-3.4	-22.2	/	9.2
C=C1C(=O)[C@]23C[C@H]1CCC2[C@]1(C)C(=O)CC[C@@](C)(C(=O)O)C1C[C@@H]3O (stereo not given in full)	72.2*	20.1	/	18.0	/	/
O=C(COC(=O)c1ccc(O)cc1O)Nc1nnc(-c2ccccc2)o1	-1.3	-11.2	/	-8.4	/	-3.6
CS(=O)(=O)N1CCCC(C(=O)NCCc2ccccc2)C1 (stereo not given)	68.7*	34.6	-2.7	-7.5	19.1	0.0
N#Cc1ccc(C(=O)Nc2nc3ccccc3[nH]2)cc1	28.4	4.8	8.7	38.7	/	14.9
O=C(O)CSc1cc(NS(=O)(=O)c2cccc([N+](=O)[O-])c2)c2ccccc2c1O	90.7*	61.5*	9.5	40.6	33.7	5.4
Cn1c(=O)cc(Nc2ccccc2)c2c(=O)n(-c3ccccc3)c(=O)n(-c3ccccc3)c21	-4.3	13.3	15.4	-20.5	8.3	-27.9
COc1ccc(NC(=O)c2cc3cccc(OC)c3oc2=Nc2ccc(C(=O)O)cc2)cc1OC	82.6*	46.4	-0.3	27.4	4.6	14.0
O=c1oc2ccccc2cc1-c1csc(Nc2nc3c(F)cccc3s2)n1	29.1	13.0	-1.8	53.3*	-1.3	5.2
C[C@@H](CO)NC(=O)c1[nH]cnc1C(=O)Nc1cccc(Cl)c1	7.0	-15.6	/	16.5	/	/
O=C(Nc1ccc(-c2nc3ccccc3[nH]2)cc1)c1ccccc1NS(=O)(=O)c1ccc(F)cc1	8.3	58.1*	0.6	-2.9	11.8	2.4
COc1ccc(CN(C)C(=O)C(Cc2ccccc2)NC(=O)c2ccccc2)cc1F (stereo not given)	27.9	12.8	/	17.6	/	/
O=S(=O)(Nc1ccncc1Cl)c1ccc2ccccc2c1	-16.4	4.2	-0.8	11.4	15.1	-2.6
COC(=O)c1ccc(C(=O)NC(=S)Nc2nc3c(s2)CC(C)CC3)cc1 (stereo not given)	109.4*	93.1*	-0.6	-2.7	14.0	-18.3
Cc1occc1C(=O)N/N=C/c1ccc(-c2ccccc2)cc1	34.3	15.2	45.3*	35.3	/	92.5*
Cc1ccc2oc(C(=O)Nc3nnc(C)s3)c(C)c2c1	30.8	-20.6	-4.1	44.8	37.7	-0.5
COc1ccc(C(=O)Nc2cc(C)on2)cc1	14.9	-45.7	5.2	57.2*	46.6	-4.1
Cc1ccc(S(=O)(=O)Nc2cccc(-c3ccc(N4CCCCCC4)nn3)c2)cc1	22.4	43.0	4.5	32.9	/	-12.2
Cc1c(C(=O)NC2=NCCS2)oc2ccccc12	57.2*	-14.1	13.0	25.2	22.5	11.0
O=C1c2ccccc2NC(c2ccccc2)N1/N=C/c1ccccc1 (stereo not given)	29.0	10.1	1.6	54.7*	36.0	2.3
N/C(=N\OC(=O)c1ccc2c(c1)OCO2)c1cccc(Br)c1	-19.4	-13.6	-3.7	0.3	7.4	2.9
O=C(COc1coc(CN2CCc3ccccc32)cc1=O)Nc1ccc([N+](=O)[O-])cc1	1.2	-5.0	/	9.1	/	5.9
O=C(c1cccs1)N1CCN(C(=O)c2cccs2)C1=S	70.3*	28.7	/	13.5	/	/
COc1ccc(/C=C/C(=O)Nc2cc(C)nn2-c2nc3ccccc3[nH]2)cc1	13.9	-58.0	1.0	71.2*	49.4	4.7
CCOC(=O)CNC(=O)CSc1nnc(NC(=O)c2ccc3c(c2)OCO3)s1	11.5	-1.3	3.6	83.1*	/	35.8
O=C(Sc1ccccc1)c1cccc(Cn2cc(C(F)(F)F)ccc2=O)c1	20.6	46.2	1.8	10.3	-7.0	0.7
Cc1cccc(-c2cc3c(nn2)-c2ccccc2C3=O)c1	50.3*	-41.6	4.2	44.7	35.2	1.9
O=C(NC(=S)Nc1ccc(F)cc1)c1ccc2c(c1)OCCO2	42.1	45.4	8.0	19.6	26.1	-10.6
CC1(C)CC(=O)c2c(O)cc(OCC(=O)Nc3ccc(S(N)(=O)=O)cc3)cc2O1	20.3	11.9	-4.8	-1.2	/	4.5

Bioassay records deposited in PubChem by several laboratories.
